# “And” between values parts separate entries of the source, which are not always exact repeats. Identical values can stand only once. The panel holds about 79,000 compounds, 15% with a hit somewhere; the sample as a whole holds those more often. Where a structure was tested more than once in an assay, its records may differ in their call. The source made the active and inactive calls. Cut-off read from the data, not from the text of the source: active = growth inhibition above about 70%; inactive = the rest.
# How the values were obtained:
# [1] = NCI Yeast Anticancer Drug Screen. Data for the rad52 strain (AID 147);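 note: 0% = growth of vehicle-treated control cultures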; conditions: S. cerevisiae rad52 mutant growth inhibition, stronger effect = higher value
# Summary of the method: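 Growth of repair-deficient yeast cells was compared between compound-treated and vehicle-treated cultures to give percent inhibition.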
# [2] = NCI Yeast Anticancer Drug Screen. Data for the wt1 strain (AID 149);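 note: 0% = growth of vehicle-treated wt1 cultures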; conditions: S. cerevisiae wt1 strain (SPY 50644) growth inhibition, stronger effect = higher value
# Summary of the method: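 wt1 strain grown with compound or vehicle; inhibition taken from the growth difference.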
# [3] = NCI Yeast Anticancer Drug Screen. Data for the rad50EPP+ strain (AID 151);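 note: 0% = growth of vehicle-treated control cultures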; conditions: S. cerevisiae rad50 mutant strain, stronger effect = higher value
# Summary of the method: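 Measured: growth inhibition of rad50EPP+ yeast. Reference: vehicle-treated controls. Screen uses strains with defined genetic alterations in DNA damage repair or cell cycle control.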
# [4] = NCI Yeast Anticancer Drug Screen. Data for the mgt1 strain (AID 153); conditions: S. cerevisiae mgt1 mutant growth inhibition, stronger effect = higher value
# Summary of the method: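 Compounds were applied to mgt1 mutant yeast, and growth was then compared against vehicle-treated control cultures to give percent inhibition.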
# [5] = NCI Yeast Anticancer Drug Screen. Data for the rad50 strain (AID 155);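 note: 0% = growth of vehicle-only cultures of the same strain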; conditions: S. cerevisiae rad50 strain growth inhibition, stronger effect = higher value
# Summary of the method: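 DNA repair mutant yeast, compound exposure, growth read-out; inhibition is taken relative to vehicle.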
# [6] = NCI Yeast Anticancer Drug Screen. Data for the mec2-1 strain (AID 157); conditions: S. cerevisiae mec2-1 strain, stronger effect = higher value
# Summary of the method: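 Compounds were applied to mec2-1 yeast cells. Their growth was then compared with that of vehicle-treated cultures to give growth inhibition.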
# [7] = NCI Yeast Anticancer Drug Screen. Data for the rad14 strain (AID 159);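 note: 0% = growth of vehicle-treated control cultures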; conditions: S. cerevisiae rad14 strain growth inhibition, stronger effect = higher value
# Summary of the method: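 DNA repair-defective yeast, compound-exposed; % growth inhibition derived by comparison with vehicle-treated controls.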
# [8] = NCI Yeast Anticancer Drug Screen. Data for the sgs1 mgt1 strain (AID 161);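 note: 0% = growth of cultures given vehicle only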; conditions: S. cerevisiae sgs1 mgt1 strain, stronger effect = higher value
# Summary of the method: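 Percent growth inhibition was derived by comparing compound-exposed mutant yeast with vehicle-exposed cultures. The strain carries alterations in DNA damage repair.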
# [9] = NCI Yeast Anticancer Drug Screen. Data for the CLN2oe strain (AID 163);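 note: 0% = growth of vehicle-only control cultures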; conditions: S. cerevisiae CLN2oe strain, stronger effect = higher value
# Summary of the method: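 Cells of an engineered yeast line with disturbed cell-cycle regulation are treated with compound. Inhibition of growth is then calculated relative to the vehicle-treated reference.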
# [10] = NCI Yeast Anticancer Drug Screen. Data for the bub3 strain (AID 167); conditions: S. cerevisiae bub3 mutant strain, stronger effect = higher value
# Summary of the method: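 In this screen, a yeast mutant lacking normal mitotic checkpoint function is challenged with compound. Relative growth versus vehicle gives the inhibition value.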
# [11] = NCI Yeast Anticancer Drug Screen. Data for the wt2 strain (AID 169);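 note: 0% = growth of vehicle-treated yeast cultures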; conditions: S. cerevisiae wt2 strain growth inhibition, stronger effect = higher value
# Summary of the method: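 Growth of compound-treated yeast is measured and expressed as inhibition relative to vehicle-only controls.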
# [12] = NCI Yeast Anticancer Drug Screen. Data for the mlh1 strain (AID 171);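 note: 0% = growth of vehicle-treated control cultures of the same strain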; conditions: S. cerevisiae mlh1 strain growth inhibition, stronger effect = higher value
# Summary of the method: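 Test agents were incubated with yeast bearing a defined DNA damage repair or cell cycle control alteration; values are growth inhibition normalised to vehicle-treated cultures.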
# [13] = NCI Yeast Anticancer Drug Screen. Data for the sgs1 strain (AID 173);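 note: 0% = growth of vehicle-only control cultures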; conditions: S. cerevisiae sgs1 mutant, stronger effect = higher value
# Summary of the method: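 Strain with an altered DNA repair or cell cycle pathway exposed to compound. Growth then measured. Value = inhibition versus vehicle control.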
# [14] = NCI Yeast Anticancer Drug Screen. Data for the mlh1 rad18 strain (AID 175); conditions: S. cerevisiae mlh1 rad18 strain growth inhibition, stronger effect = higher value
# Summary of the method: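 A repair-deficient yeast strain is exposed to test compound, and growth is scored relative to vehicle-treated controls.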
# [15] = NCI Yeast Anticancer Drug Screen. Data for the rad18 strain (AID 177); conditions: S. cerevisiae rad18 mutant growth inhibition, stronger effect = higher value
# Summary of the method: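 DNA-repair-defective yeast; compound treatment; growth inhibition scored against vehicle.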
# [16] = at 5.0 µM (retest, dose inferred, filed as 0.5)
# [17] = at 50.0 µM (retest, dose inferred, filed as 5.0)
smiles,measurement,setting,value
COc1ccc2[nH]cc([C@@H]3C4CCC(C4)[C@H]3NCc3cccc(CN[C@H]4C5CCC(C5)[C@@H]4c4c[nH]c5ccc(OC)cc45)c3)c2c1,growth inhibition,[1]; at 1.2 µM,-28% (inactive)
same,growth inhibition,[1]; at 3.7 µM,-23% (inactive)
same,growth inhibition,[1]; at 11.0 µM,-20% (inactive)
same,growth inhibition,[1]; at 33.0 µM,22% (inactive)
same,growth inhibition,[1]; at 100.0 µM,98% (active)
same,growth inhibition,[2]; at 1.2 µM,-33% (inactive)
same,growth inhibition,[2]; at 3.7 µM,-43% (inactive)
same,growth inhibition,[2]; at 11.0 µM,-41% (inactive)
same,growth inhibition,[2]; at 33.0 µM,-8% (inactive)
same,growth inhibition,[2]; at 100.0 µM,93% (active)
same,growth inhibition,[3]; at 1.2 µM,-19% (inactive)
same,growth inhibition,[3]; at 3.7 µM,-14% (inactive)
same,growth inhibition,[3]; at 11.0 µM,-7% (inactive)
same,growth inhibition,[3]; at 33.0 µM,-23% (inactive)
same,growth inhibition,[3]; at 100.0 µM,63% (inactive)
same,growth inhibition,[4]; at 1.2 µM,-36% (inactive)
same,growth inhibition,[4]; at 3.7 µM,-47% (inactive)
same,growth inhibition,[4]; at 11.0 µM,-38% (inactive)
same,growth inhibition,[4]; at 33.0 µM,42% (inactive)
same,growth inhibition,[4]; at 100.0 µM,98% (active)
same,growth inhibition,[5]; at 1.2 µM,-36% (inactive)
same,growth inhibition,[5]; at 3.7 µM,-16% (inactive)
same,growth inhibition,[5]; [16],-15% (inactive)
same,growth inhibition,[5]; at 11.0 µM,-27% (inactive)
same,growth inhibition,[5]; at 33.0 µM,51% (inactive)
same,growth inhibition,[5]; [17],99% (active)
same,growth inhibition,[5]; at 50.0 µM,98.3% (active) and 55.8% (inactive)
same,growth inhibition,[5]; at 100.0 µM,97% (active)
same,growth inhibition,[6]; at 1.2 µM,-61% (inactive)
same,growth inhibition,[6]; at 3.7 µM,-59% (inactive)
same,growth inhibition,[6]; [16],-2% (inactive)
same,growth inhibition,[6]; at 11.0 µM,-54% (inactive)
same,growth inhibition,[6]; at 33.0 µM,26% (inactive)
same,growth inhibition,[6]; [17],99% (active)
same,growth inhibition,[6]; at 50.0 µM,99.2% (active) and 10.9% (inactive)
same,growth inhibition,[6]; at 100.0 µM,97% (active)
same,growth inhibition,[7]; at 1.2 µM,-30% (inactive)
same,growth inhibition,[7]; at 3.7 µM,-23% (inactive)
same,growth inhibition,[7]; at 11.0 µM,0% (inactive)
same,growth inhibition,[7]; at 33.0 µM,89% (active)
same,growth inhibition,[7]; at 100.0 µM,98% (active)
same,growth inhibition,[8]; [16],-7% (inactive)
same,growth inhibition,[8]; [17],88% (active)
same,growth inhibition,[8]; at 50.0 µM,99.4% (active) and 61% (inactive)
same,growth inhibition,[9]; at 1.2 µM,36% (inactive)
same,growth inhibition,[9]; at 3.7 µM,33% (inactive)
same,growth inhibition,[9]; at 11.0 µM,31% (inactive)
same,growth inhibition,[9]; at 33.0 µM,63% (inactive)
same,growth inhibition,[9]; at 100.0 µM,92% (active)
same,growth inhibition,[10]; at 1.2 µM,-25% (inactive)
same,growth inhibition,[10]; at 3.7 µM,-32% (inactive)
same,growth inhibition,[10]; [16],7% (inactive)
same,growth inhibition,[10]; at 11.0 µM,-18% (inactive)
same,growth inhibition,[10]; at 33.0 µM,56% (inactive)
same,growth inhibition,[10]; [17],98% (active)
same,growth inhibition,[10]; at 50.0 µM,98.8% (active) and 35.2% (inactive)
same,growth inhibition,[10]; at 100.0 µM,98% (active)
same,growth inhibition,[11]; at 1.2 µM,-41% (inactive)
same,growth inhibition,[11]; at 3.7 µM,-42% (inactive)
same,growth inhibition,[11]; at 11.0 µM,-46% (inactive)
same,growth inhibition,[11]; at 33.0 µM,20% (inactive)
same,growth inhibition,[11]; at 100.0 µM,99% (active)
same,growth inhibition,[12]; at 1.2 µM,-68% (inactive)
same,growth inhibition,[12]; at 3.7 µM,-64% (inactive)
same,growth inhibition,[12]; at 11.0 µM,-60% (inactive)
same,growth inhibition,[12]; at 33.0 µM,61% (inactive)
same,growth inhibition,[12]; at 100.0 µM,97% (active)
same,growth inhibition,[13]; at 1.2 µM,-38% (inactive)
same,growth inhibition,[13]; at 3.7 µM,-37% (inactive)
same,growth inhibition,[13]; at 11.0 µM,-45% (inactive)
same,growth inhibition,[13]; at 33.0 µM,-5% (inactive)
same,growth inhibition,[13]; at 100.0 µM,97% (active)
same,growth inhibition,[14]; [16],2% (inactive)
same,growth inhibition,[14]; [17],99% (active)
same,growth inhibition,[14]; at 50.0 µM,38.5% (inactive)
same,growth inhibition,[15]; at 1.2 µM,-19% (inactive)
same,growth inhibition,[15]; at 3.7 µM,-10% (inactive)
same,growth inhibition,[15]; at 11.0 µM,-31% (inactive)
same,growth inhibition,[15]; at 33.0 µM,58% (inactive)
same,growth inhibition,[15]; at 100.0 µM,98% (active)

# From PubChem BioAssay (NCI)
